# In PubChem BioAssay (NCI):
# Values joined by “and” are separate entries in the source; they are usually repeats but may differ in a detail not shown here. Identical values can stand only once. This is part of a sample that, as a whole, favours compounds with a hit. Of some 83,000 tested, about 20% had one in any assay.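 48-hour exposure, single concentration, 96-well plates; percent growth endpoint where 0 means no net growth. Active: below 10.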 Active and inactive are the calls of the source.
# Tested on: SNB-19 CNS
# Test: NCI-60 one-dose screen, 48 h (100 = growth as untreated, 0 = no growth, -100 = all killed)
# Conditions: 10 µM unless noted
row,Compound,growth
1,C[N+]1=C(/C=C\C=C\c2ccccc2)C(C)(C)c2ccccc21,27.4% (inactive)
2,O=C(/C=C/C12c3ccccc3C(c3ccccc31)C1C(=O)NC(=O)C12)c1ccncc1 (stereo unspecified),14.5% (inactive)
3,CN1CCN(Cc2ccc(NC(=O)c3nc4ccc5[nH]ncc5c4c4c3CCCC4)cc2C(F)(F)F)CC1,-88.8% (active)
4,CC(=O)c1nn(-c2ccccc2)/c(=N/N=Cc2cn(-c3ccccc3)nc2-c2cc3ccccc3oc2=O)s1,103% (inactive)
5,CN1CCN(Cc2ccc(NC(=O)c3cccc(C#Cc4c(N)ncc5ccc(F)cc45)c3)cc2C(F)(F)F)CC1,-85.9% (active)
6,CCN(C(=O)N1CCN(c2cc3c(cc2F)c(=O)c(C(=O)O)cn3C2CC2)CC1)c1nc(-c2ccccc2)cs1,22.5% (inactive)
7,COc1ccc(-c2ccccc2)cc1-c1c(Nc2cc(Cl)cc(Cl)c2O)c(=O)c1=O,10.9% (inactive)
8,COc1cc(CO)cc2cc3ccccc3nc12,97.1% (inactive)
9,N=C(N)c1ccc(-c2ccc(-c3ccc(Cl)c(Cl)c3)s2)cc1,-23.8% (active)
10,Cc1c(C(=O)OCCCCOC(=O)c2c(C)n(C)c3scc[n+]23)[n+]2ccsc2n1C,101% (inactive)
11,COc1ccc(/C(C)=C(\c2ccc(OCCN3CCOCC3)cc2)c2ccc(OC(=O)C3CCCCC3)cc2)cc1,107% (inactive)
12,CCOc1ccccc1NC(=O)c1cc2ccccc2cc1O,52.9% (inactive)
13,O=S(=O)(Nc1ccc(F)cc1)c1ccc(-c2cnc(C3CC3)o2)cc1,29.7% (inactive)
14,CN(C)c1ccc2nc3ccc(=O)cc-3sc2c1,55.8% (inactive) and 45.9% (inactive)
15,COC(=O)N/N=C/c1c[n+]([O-])c2ccccc2[n+]1[O-],104% (inactive)
16,COc1cc(F)c(/C=C/c2cc(/C=C/c3cc(OC)c(OC)cc3F)n(-c3cc(F)cc(F)c3)n2)cc1OC,56.7% (inactive)
17,Clc1ccc(CNc2ccc3nc(CCC4CCCCC4)[nH]c3c2)cc1,71.1% (inactive)
18,FC(F)(F)Sc1ccc(/C=C/c2cc(/C=C/c3ccc(SC(F)(F)F)cc3)n(-c3ccccc3)n2)cc1,92.6% (inactive)

row,Compound,growth
1,CC(=O)N1N=C(c2ccc(Nc3nc(Nc4ccc(F)cc4)nc(Nc4ccc(F)cc4)n3)cc2)CC1c1ccccc1 (stereo unspecified),77.3% (inactive)
2,COC1/C=C/OC2(C)Oc3c(C)c(O)c4c(O)c(c(C=NOC(c5ccccc5)c5ccccc5)c(O)c4c3C2=O)NC(=O)/C(C)=C/C=C/C(C)C(O)C(C)C(O)C(C)C(OC(C)=O)C1C (stereo unspecified),30.8% (inactive)
3,Nc1ccccc1SC(CC(=O)c1ccccc1)c1ccc([N+](=O)[O-])cc1 (stereo unspecified),93.2% (inactive) and 101% (inactive)
4,Cc1ccc(/C=C/c2c(C(=O)/C=C/c3ccccc3)c(C)nc3ccccc23)cc1,15.7% (inactive)
5,COc1ccc(/C=C(\C#N)c2cc3ccccc3[nH]2)cc1,39.7% (inactive)
6,Cc1ccc(Cl)cc1N1CCN(C(=O)[C@@H]2C[C@@H]2c2ccc(F)cc2)CC1,92% (inactive)
7,COc1ccc(/C=C2/C(=O)N=C3N2NC(c2ccccc2)=CN3c2ccccc2)cc1,97.7% (inactive)
8,COc1ccc2nc3cc(Cl)ccc3c(NCCCNCCC(C)O)c2c1 (stereo unspecified),-25.6% (active)
9,COc1ccc(-c2nc(Cl)c3c(C)nn(-c4ccc(F)cc4)c3n2)cc1,99.7% (inactive)
10,C=CCOc1ccc(/C=C2\SC(=S)N(CCc3ccc(O)cc3)C2=O)cc1,93.3% (inactive)
11,O=C1N=c2ccccc2=C1c1sc(=S)n(C2CC(=O)N(c3ccc(Cl)cc3)C2=O)c1O (stereo unspecified),102% (inactive)
12,COc1c(O)c(O)cc2c3c(oc12)CC(c1ccc2c(c1)OCO2)CC3=O (stereo unspecified),77.8% (inactive)
13,O=C(c1cccc(Br)c1)N1CCN(c2ccnc3cc(Cl)ccc23)CC1,85.1% (inactive)
14,Cc1ccc(S(=O)(=O)OC[C@@]2(C)CC[C@]3(C)CC[C@]4(C)C(=C3C2)C=C[C@@H]2[C@@]3(C)CCCNC(C)(C)[C@@H]3CC[C@]24C)cc1,47.8% (inactive)
15,Oc1ccccc1C=Nc1ccc(N2CCN(c3ccccc3)CC2)cc1,107% (inactive)
16,Fc1ccc(NC(c2ccc(F)cc2)C2CCN(CCCCc3ccccc3)CC2)cc1 (stereo unspecified),50% (inactive)
17,NCCOCCOc1ccccc1,106% (inactive)
18,COc1ccc(/C=C/C(=O)c2cc3c(N)c(C(=O)Nc4ccccc4)sc3nc2C)cc1,1.78% (active)
